{"source": "PubChem BioAssay (NCI)", "note": "About 79,000 compounds went through this panel and 15% of them were active in at least one assay; those are over-represented in the sample as a whole. Unmarked numbers belong to inactive results. Activity calls are given as the source filed them. No stated cut-off is given here; in the data, active means growth inhibition above about 70%; inactive means the rest."}
{"test": "NCI Yeast Anticancer Drug Screen. Data for the mlh1 rad18 strain (AID 175)", "settings": "S. cerevisiae mlh1 rad18 strain growth inhibition; at 50.0 µM; stronger effect = higher value", "outline": "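Steps: expose repair-defective yeast to compound; measure growth; express inhibition against vehicle-treated controls.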"}
{"smiles": "NC(=O)/C=C/C(=O)O", "growth inhibition": "14%"}
{"smiles": "O=C(O)c1cc(I)cc(I)c1I", "growth inhibition": "12.7%"}
{"smiles": "CC(C)(C)NC(=O)C(Cl)Cl", "growth inhibition": "3.35%"}
{"smiles": "O.O.O=Cc1ccccc1O.O=Cc1ccccc1O.[Co]", "growth inhibition": "98.3% (active)"}
{"smiles": "CC(Cc1ccc(O)cc1)NCC(O)c1ccc(O)c(O)c1", "note": "(centres undefined)", "growth inhibition": "22.9%"}
{"smiles": "CC1([N+](=O)[O-])COP(=O)(NCC2CCCO2)OC1", "note": "(centres undefined)", "growth inhibition": "3.95%"}
{"smiles": "O=[As](O)(O)c1cc(F)ccc1F", "growth inhibition": "-8.3%"}
{"smiles": "O=C(O)COc1ccc(Cl)cc1Cl", "note": "(tested in a mixture with another compound)", "growth inhibition": "-0.9%"}
{"smiles": "NC(CSC(c1ccccc1)c1ccccc1)C(=O)O", "note": "(centres undefined)", "growth inhibition": "3.5%"}
{"smiles": "Cc1cccc(C)c1[S][Pb][S]c1c(C)cccc1C", "growth inhibition": "-17.4%"}
{"smiles": "O=C(CF)NCCCl", "growth inhibition": "1.45%"}
{"smiles": "O=C(Nc1ccc(Cl)cc1C(=O)c1ccccc1)c1ccc(Cl)cc1", "growth inhibition": "9.55%"}
{"smiles": "CN1CN(c2ccccc2)C2(CCN(CC(C)(c3ccc(F)cc3)C3OCCCO3)CC2)C1=O", "note": "(centres undefined)", "growth inhibition": "8.95%"}
{"smiles": "CCOC(CNC(=O)c1ccc(S(=O)(=O)F)cc1)OCC", "growth inhibition": "26.4%"}
{"smiles": "CCN(CC)CC(=O)c1ccccc1", "growth inhibition": "-45.7%"}
{"smiles": "CCC[CH2][Sn]([CH2]CCC)([CH2]CCC)[CH2]CC(=O)OC", "growth inhibition": "99.5% (active)"}
{"smiles": "CCC(=O)C1(c2ccccc2)CCN(C)CC1", "growth inhibition": "6.7%"}
{"smiles": "Cc1nnnn1C", "growth inhibition": "-13.9%"}
{"smiles": "O=[As](O)(O)c1cc(N=Nc2ccc(-c3ccc(N=Nc4cc([As](=O)(O)O)c(O)cc4O)cc3)cc2)c(O)cc1O", "growth inhibition": "25.4%"}
